# Laboratory results taken from the supplement of paper PMC12282887.
# ± gives the standard deviation of the averaged measurements.
# Columns and labels:
# Assay in all cases: promoter activity interaction Z-score (Lux/OD deviation from empty-vector control); higher = stronger promoter induction by the compound
# [1] = tested on: E. coli BW25113 acrABp lux reporter
# Outline: (§1)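 Four 1:2 dilutions of each compound were tested in biological duplicates on E. coli BW25113 carrying low-copy luxCDABE promoter reporters, either wild type or deleted for one of three genes. Cultures of 40 µl LB Lennox in 384-well plates were kept at 37°C and read for OD600 and luminescence every 30 min for 12 h. Integration windows were 0–8 h for wild type and 1–9 h for deletion strains, and wells under 10% of the median growth value were discarded. The score is a Z-transformed residual of growth-normalised luminescence relative to a control fit.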
# [2] = tested on: E. coli BW25113 marRABp lux reporter
# Outline: as §1
# [3] = tested on: E. coli BW25113 micFp lux reporter
# Outline: as §1
# [4] = tested on: E. coli BW25113 ompFp lux reporter
# Outline: as §1
# [5] = tested on: E. coli BW25113 robp lux reporter
# Outline: as §1
# [6] = tested on: E. coli BW25113 soxSp lux reporter
# Outline: as §1
# [7] = tested on: E. coli BW25113 tolCp lux reporter
# Outline: as §1
# [8] = 21 µg/ml, genetic background: wild type
# [9] = 21 µg/ml, genetic background: ΔmarA
# [10] = 21 µg/ml, genetic background: Δrob
# [11] = 21 µg/ml, genetic background: ΔsoxS
# [12] = 42 µg/ml, genetic background: wild type
# [13] = 42 µg/ml, genetic background: ΔmarA
# [14] = 42 µg/ml, genetic background: Δrob
# [15] = 42 µg/ml, genetic background: ΔsoxS
# [16] = 84.1 µg/ml, genetic background: wild type
# [17] = 84.1 µg/ml, genetic background: ΔmarA
# [18] = 84.1 µg/ml, genetic background: Δrob
# [19] = 84.1 µg/ml, genetic background: ΔsoxS
# [20] = 168.2 µg/ml, genetic background: wild type
# [21] = 168.2 µg/ml, genetic background: ΔmarA
# [22] = 168.2 µg/ml, genetic background: Δrob
# [23] = 168.2 µg/ml, genetic background: ΔsoxS
smiles,measurement,setting,value
COc1ccc2cc3[n+](cc2c1OC)CCc1cc2c(cc1-3)OCO2 [Berberine],promoter activity interaction Z-score,[1]; [8],0.0236 ± 0.072
same,promoter activity interaction Z-score,[1]; [9],-0.475 ± 0.1
same,promoter activity interaction Z-score,[1]; [10],-0.306 ± 0.009
same,promoter activity interaction Z-score,[1]; [11],0.123 ± 0.39
same,promoter activity interaction Z-score,[1]; [12],-0.0191 ± 0.052
same,promoter activity interaction Z-score,[1]; [13],-0.27 ± 0.38
same,promoter activity interaction Z-score,[1]; [14],-0.196 ± 0.1
same,promoter activity interaction Z-score,[1]; [15],0.128 ± 0.55
same,promoter activity interaction Z-score,[1]; [16],-0.175 ± 0.13
same,promoter activity interaction Z-score,[1]; [17],-0.268 ± 0.47
same,promoter activity interaction Z-score,[1]; [18],-0.263 ± 0.31
same,promoter activity interaction Z-score,[1]; [19],0.253 ± 1.1
same,promoter activity interaction Z-score,[1]; [20],-0.0717 ± 0.13
same,promoter activity interaction Z-score,[1]; [21],-1.16 ± 0.13
same,promoter activity interaction Z-score,[1]; [22],-0.157 ± 0.19
same,promoter activity interaction Z-score,[1]; [23],0.745 ± 1.3
same,promoter activity interaction Z-score,[2]; [8],-0.142 ± 0.16
same,promoter activity interaction Z-score,[2]; [9],-0.0869 ± 0.24
same,promoter activity interaction Z-score,[2]; [10],-0.003 ± 0.15
same,promoter activity interaction Z-score,[2]; [11],0.0721 ± 0.0037
same,promoter activity interaction Z-score,[2]; [12],-0.183 ± 0.049
same,promoter activity interaction Z-score,[2]; [13],-0.0953 ± 0.12
same,promoter activity interaction Z-score,[2]; [14],-0.278 ± 0.1
same,promoter activity interaction Z-score,[2]; [15],-0.0367 ± 0.026
same,promoter activity interaction Z-score,[2]; [16],-0.286 ± 0.35
same,promoter activity interaction Z-score,[2]; [17],0.056 ± 0.18
same,promoter activity interaction Z-score,[2]; [18],-0.324 ± 0.01
same,promoter activity interaction Z-score,[2]; [19],-0.135 ± 0.015
same,promoter activity interaction Z-score,[2]; [20],-0.373 ± 0.17
same,promoter activity interaction Z-score,[2]; [21],-0.165 ± 0.027
same,promoter activity interaction Z-score,[2]; [22],-0.287 ± 0.045
same,promoter activity interaction Z-score,[2]; [23],-0.015 ± 0.094
same,promoter activity interaction Z-score,[3]; [8],-0.242 ± 0.064
same,promoter activity interaction Z-score,[3]; [9],0.146 ± 0.14
same,promoter activity interaction Z-score,[3]; [10],-0.0671 ± 0.15
same,promoter activity interaction Z-score,[3]; [11],-0.125 ± 0.15
same,promoter activity interaction Z-score,[3]; [12],0.0805 ± 0.15
same,promoter activity interaction Z-score,[3]; [13],0.226 ± 0.014
same,promoter activity interaction Z-score,[3]; [14],0.0807 ± 0.046
same,promoter activity interaction Z-score,[3]; [15],0.68 ± 0.077
same,promoter activity interaction Z-score,[3]; [16],0.36 ± 0.12
same,promoter activity interaction Z-score,[3]; [17],0.426 ± 0.11
same,promoter activity interaction Z-score,[3]; [18],0.14 ± 0.12
same,promoter activity interaction Z-score,[3]; [19],0.7 ± 0.18
same,promoter activity interaction Z-score,[3]; [20],0.445 ± 0.051
same,promoter activity interaction Z-score,[3]; [21],0.425 ± 0.057
same,promoter activity interaction Z-score,[3]; [22],0.095 ± 0.17
same,promoter activity interaction Z-score,[3]; [23],2.075 ± 0.006
same,promoter activity interaction Z-score,[4]; [8],-0.331 ± 0.05
same,promoter activity interaction Z-score,[4]; [9],-0.189 ± 0.11
same,promoter activity interaction Z-score,[4]; [10],-0.392 ± 0.37
same,promoter activity interaction Z-score,[4]; [11],-0.128 ± 0.0057
same,promoter activity interaction Z-score,[4]; [12],-0.202 ± 0.02
same,promoter activity interaction Z-score,[4]; [13],-0.182 ± 0.032
same,promoter activity interaction Z-score,[4]; [14],0.159 ± 0.48
same,promoter activity interaction Z-score,[4]; [15],-0.184 ± 0.26
same,promoter activity interaction Z-score,[4]; [16],-0.592 ± 0.13
same,promoter activity interaction Z-score,[4]; [17],0.181 ± 0.27
same,promoter activity interaction Z-score,[4]; [18],-0.302 ± 0.21
same,promoter activity interaction Z-score,[4]; [19],0.222 ± 0.86
same,promoter activity interaction Z-score,[4]; [20],-0.265 ± 0.1
same,promoter activity interaction Z-score,[4]; [21],-0.655 ± 0.28
same,promoter activity interaction Z-score,[4]; [22],-0.0984 ± 0.32
same,promoter activity interaction Z-score,[4]; [23],0.615 ± 1.2
same,promoter activity interaction Z-score,[5]; [8],-0.384 ± 0.27
same,promoter activity interaction Z-score,[5]; [9],-0.668 ± 0.061
same,promoter activity interaction Z-score,[5]; [10],-0.229 ± 0.035
same,promoter activity interaction Z-score,[5]; [11],1.02 ± 0.67
same,promoter activity interaction Z-score,[5]; [12],-0.378 ± 0.14
same,promoter activity interaction Z-score,[5]; [13],-0.587 ± 0.51
same,promoter activity interaction Z-score,[5]; [14],-0.855 ± 0.25
same,promoter activity interaction Z-score,[5]; [15],-0.0756 ± 0.39
same,promoter activity interaction Z-score,[5]; [16],-0.935 ± 0.66
same,promoter activity interaction Z-score,[5]; [17],-0.613 ± 0.14
same,promoter activity interaction Z-score,[5]; [18],-0.951 ± 0.11
same,promoter activity interaction Z-score,[5]; [19],-0.288 ± 0.24
same,promoter activity interaction Z-score,[5]; [20],-0.906 ± 0.21
same,promoter activity interaction Z-score,[5]; [21],-1.18 ± 0.24
same,promoter activity interaction Z-score,[5]; [22],-0.88 ± 0.11
same,promoter activity interaction Z-score,[5]; [23],-0.247 ± 0.37
same,promoter activity interaction Z-score,[6]; [8],0.0121 ± 0.039
same,promoter activity interaction Z-score,[6]; [9],0.176 ± 0.081
same,promoter activity interaction Z-score,[6]; [10],0.152 ± 0.084
same,promoter activity interaction Z-score,[6]; [11],-0.0133 ± 0.085
same,promoter activity interaction Z-score,[6]; [12],0.0147 ± 0.0098
same,promoter activity interaction Z-score,[6]; [13],0.336 ± 0.2
same,promoter activity interaction Z-score,[6]; [14],0.0622 ± 0.0015
same,promoter activity interaction Z-score,[6]; [15],-0.227 ± 0.048
same,promoter activity interaction Z-score,[6]; [16],-0.148 ± 0.0029
same,promoter activity interaction Z-score,[6]; [17],0.232 ± 0.064
same,promoter activity interaction Z-score,[6]; [18],0.0295 ± 0.037
same,promoter activity interaction Z-score,[6]; [19],-0.359 ± 0.27
same,promoter activity interaction Z-score,[6]; [20],-0.174 ± 0.033
same,promoter activity interaction Z-score,[6]; [21],0.0364 ± 0.046
same,promoter activity interaction Z-score,[6]; [22],-0.0651 ± 0.054
same,promoter activity interaction Z-score,[6]; [23],-0.426 ± 0.38
same,promoter activity interaction Z-score,[7]; [8],0.227 ± 1.2
same,promoter activity interaction Z-score,[7]; [9],0.771 ± 0.18
same,promoter activity interaction Z-score,[7]; [10],-0.361 ± 0.45
same,promoter activity interaction Z-score,[7]; [11],0.909 ± 0.084
same,promoter activity interaction Z-score,[7]; [12],0.235 ± 0.016
same,promoter activity interaction Z-score,[7]; [13],1.1 ± 0.24
same,promoter activity interaction Z-score,[7]; [14],0.305 ± 0.6
same,promoter activity interaction Z-score,[7]; [15],0.638 ± 0.84
same,promoter activity interaction Z-score,[7]; [16],0.735 ± 0.75
same,promoter activity interaction Z-score,[7]; [17],0.534 ± 0.58
same,promoter activity interaction Z-score,[7]; [18],0.496 ± 0.28
same,promoter activity interaction Z-score,[7]; [19],-0.159 ± 0.1
same,promoter activity interaction Z-score,[7]; [20],0.2 ± 1.1
same,promoter activity interaction Z-score,[7]; [21],-0.272 ± 1.3
same,promoter activity interaction Z-score,[7]; [22],0.279 ± 0.36
same,promoter activity interaction Z-score,[7]; [23],1.31 ± 0.19
